Records with an inconclusive call do not appear. The source made the active and inactive calls. Unless noted, calls follow the shape of the dose curve; as a rule, active = well fitted cell-killing curve with a large enough effect; inconclusive = small, poorly fitted or top-dose-only effect; inactive = flat fitted curve, though single readings scatter.
Assays:
[1] = Cell Viability - LYMP2-002 (AID 977);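 also: series mostly up to about 92 µM; compound exposure lasted 24 h at 37 °C; plate controls were DMSO only for no effect and 92 µM tetraoctylammonium bromide for full effect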
Summary of the method: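 Human lymphoblastoid cells, 2500/well, complete medium; 5 h 37 C settle; compound 24 h 37 C; CellTiter-Glo, 30 min RT; luminescence. Decrease in ATP = cytotoxicity; AC50 via Hill equation.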

[2] = Cell Viability - LYMP2-006 (AID 978); also: series mostly up to about 92 µM; % is scaled to controls: 0 for no effect and ±100 for the full control effect; nearly all actives have a fitted effect of over 60% in size
Summary of the method: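 Human lymphoblastoid cells, 2500 per well, were preincubated 5 hr at 37 C, then exposed to compounds for 24 hr at 37 C in complete medium. Viability was read as intracellular ATP by CellTiter-Glo luminescence; AC50 from Hill-equation fits of qHTS concentration-response data.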

[3] = Cell Viability - LYMP2-007 (AID 979);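 also: cells exposed to compound for 24 h before reading; 0% = DMSO only and the negative end = 92 µM tetraoctylammonium bromide; nearly all actives have a fitted effect of over 60% in size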
Summary of the method: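 Cells are seeded at 2500 per well and rested 5 hr. Compounds are then added over a concentration series for 24 hr at 37 C. CellTiter-Glo is added for 30 min at room temperature before luminescence reading.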

[4] = Cell Viability - LYMP2-008 (AID 980); also: % is scaled to controls: 0 for no effect and ±100 for the full control effect; nearly all actives have a fitted effect of over 60% in size
Summary of the method: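 Cells seeded at 2500/well and rested 5 hr at 37 C; compounds added over a concentration range and incubated 24 hr at 37 C; CellTiter-Glo added, 30 min at room temperature; luminescence read and AC50 fitted with Hill model.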

[5] = Cell Viability - LYMP2-010 (AID 981); also: % is scaled to controls: 0 for no effect and ±100 for the full control effect; nearly all actives have a fitted effect of over 55% in size
Summary of the method: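 Steps: seed 2500 LYMP2-010 cells per well; incubate 5 hr at 37 C; add compound; incubate 24 hr at 37 C; add CellTiter-Glo, wait 30 min at room temperature; read luminescence. Concentration-response fitted to Hill equation for AC50.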

[6] = Cell Viability - LYMP2-012 (AID 982);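 also: cellular ATP by luciferase luminescence where a drop means cytotoxicity; cells exposed to compound for one day before reading; 0% = DMSO only and full loss = 92 µM tetraoctylammonium bromide; nearly all actives have a fitted effect of over 55% in size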
[7] = Cell Viability - LYMP2-014 (AID 983);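 also: series mostly up to about 92 µM; plate controls were DMSO only for no effect and 92 µM tetraoctylammonium bromide for full effect; nearly all actives have a fitted effect of over 50% in size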
Summary of the method: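 Cells are plated at 2500/well and left 5 hr at 37 C. Compounds are added across a concentration range and incubated 24 hr at 37 C in complete medium. CellTiter-Glo is added, and luminescence is read after 30 min at room temperature.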

[8] = Cell Viability - LYMP2-016 (AID 984); also: % is scaled to controls: 0 for no effect and ±100 for the full control effect; nearly all actives have a fitted effect of over 55% in size
Summary of the method: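 Human lymphoblastoid cells (LYMP2-016), 2500/well in complete medium, preincubated 5 hr at 37 C, then compound-treated 24 hr at 37 C. Intracellular ATP read by CellTiter-Glo luminescence after 30 min at room temperature; AC50 from Hill-equation concentration-response fits.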

[9] = Cell Viability - LYMP2-018 (AID 985);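 also: compound exposure lasted 24 hr at 37 °C; plate controls were DMSO only for no effect and tetraoctylammonium bromide at 92 µM for full effect; nearly all actives have a fitted effect of over 50% in size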
Summary of the method: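 Seed 2500 lymphoblastoid cells per well, incubate 5 hr at 37 C, add compound and incubate 24 hr at 37 C, add CellTiter-Glo, wait 30 min at room temperature, then read luminescence.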

[10] = Cell Viability - LYMP2-020 (AID 986);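 also: series mostly up to about 92 µM; plate controls were DMSO only for no effect and tetraoctylammonium bromide at 92 µM for full effect; nearly all actives have a fitted effect of over 55% in size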
Summary of the method: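 Seed 2500 cells per well and incubate 5 hr at 37 C. Add compounds at a concentration series and incubate 24 hr at 37 C. Add CellTiter-Glo, wait 30 min at RT, read luminescence, and fit a Hill curve for AC50.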

[11] = Cell Viability - LYMP2-022 (AID 987)
Summary of the method: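 Cells were seeded at 2500 per well, rested 5 hr at 37 C, and treated with titrated compounds for 24 hr at 37 C. Cellular ATP was then quantified by luciferase luminescence, and AC50 values were derived from Hill-modelled concentration-response curves.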

[12] = Cell Viability - LYMP2-024 (AID 988);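 also: plate controls were DMSO only for no effect and 92 µM tetraoctylammonium bromide for full effect; nearly all actives have a fitted effect of over 60% in size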
Summary of the method: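 qHTS cytotoxicity, human lymphoblastoid line, complete medium; 24 h cpd treatment, 37 C; CellTiter-Glo ATP luminescence readout; tetraoctylammonium bromide positive control; AC50 via Hill fit.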

[13] = Cell Viability - LYMP2-026 (AID 989); also: % is scaled to controls: 0 for no effect and ±100 for the full control effect; nearly all actives have a fitted effect of over 50% in size
Summary of the method: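 Cells are seeded at 2500 per well and held 5 hr at 37 C. Compounds are added in concentration series for 24 hr, then CellTiter-Glo reagent is applied and luminescence read.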

[14] = Cell Viability - LYMP1-002 - Assay at 24 hr (AID 993); also: % is scaled to controls: 0 for no effect and ±100 for the full control effect
Summary of the method: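 Acute toxicity is measured as concentration-dependent loss of cellular ATP in a human lymphoblastoid line (Coriell LYMP1-002) after 24 h treatment in complete medium. ATP is quantified by luciferase luminescence and AC50 derived by Hill modelling.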

[15] = Cell Viability - LYMP1-002 - Assay at 40 hr (AID 994)
Summary of the method: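 Cells are plated at 2500 per well and rested 5 hr at 37 C. Compounds are added and incubated 40 hr at 37 C. CellTiter-Glo reagent is added for 30 min at room temperature before luminescence is read.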

[16] = qHTS Assay for Identification of Small Molecule Inducers of Hypoxia Response (AID 2120; active = well fitted curve in the direction sought with a large enough effect in the signal ratio, with a control signal flat, not every such curve was filed as active; the % refers to the signal ratio; also: 0% is about no effect)
Summary of the method: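 Cell-based qHTS for reporter induction: hypoxia response element controlled beta-lactamase in ME-180 cells. Compounds incubated 17 h at 37 degrees C; activity from blue/green (460/530 nm) ratio, inducers ranked by AC50.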

[17] = biological target: Androgen receptor (Homo sapiens) (UniProt P10275); experiment: qHTS assay for small molecule agonists of androgen receptor signaling (AID 588515; active = well fitted curve in the direction sought with a large enough effect in the signal ratio, with a control signal flat; the % refers to the signal ratio; also: % is scaled to controls: 0 for no effect and ±100 for the full control effect); settings: AR-UAS-bla HEK293, beta-lactamase ratio, agonist 16 h; hits give high values
Summary of the method: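 Stimulation of an AR-responsive β-lactamase reporter in GripTite HEK293 cells was measured after 16 h compound exposure at 37 °C, via CCF4 fluorescence after 2 h RT. EC50 from Hill fits, normalized to R1881 at 30 nM.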

[18] = biological target: Androgen receptor (Homo sapiens) (UniProt P10275); experiment: qHTS assay for small molecule antagonists of androgen receptor signaling (AID 588516; active = well fitted curve in the direction sought with a large enough effect in the signal ratio, with a control signal flat, not every such curve was filed as active; the % refers to the signal ratio; also: % is scaled to controls: 0 for no effect and ±100 for the full control effect)
Summary of the method: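 AR-UAS-bla-GripTite HEK 293 cells (2000/well, 5 h at 37 C) received compound titrations, then R1881 at 10 nM final; after 16 h at 37 C, CCF4 dye 2 h RT, beta-lactamase fluorescence read; IC50 from Hill fits.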

[19] = biological target: Estrogen receptor (Homo sapiens) (UniProt P03372); experiment: qHTS assay for small molecule antagonists of estrogen receptor alpha signaling (AID 588513; active = well fitted curve in the direction sought with a large enough effect in the signal ratio, with a control signal flat, not every such curve was filed as active; the % refers to the signal ratio; also: % is scaled to controls: 0 for no effect and ±100 for the full control effect)
Summary of the method: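 ER-alpha-UAS-bla GripTite HEK 293 cells in medium with 2% charcoal/dextran-treated FBS were preincubated 4 h at 37 C, dosed with compound (1:2 titration), stimulated with 0.5nM 17-beta-estradiol for 18 h, then read by CCF4 beta-lactamase fluorescence.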

[20] = biological target: Estrogen receptor (Homo sapiens) (UniProt P03372); experiment: qHTS assay for small molecule agonists of estrogen receptor alpha signaling (AID 588514; calls by dose curve;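 also: 0% = vehicle only and 100% = reference agonist; nearly all actives have a fitted effect of over 70% in size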)
Summary of the method: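 Efficacy is expressed against 20 nM 17-beta-estradiol (100%) and DMSO basal (0%); EC50 from Hill equation. Assay: beta-lactamase reporter in ER-alpha-UAS-bla HEK 293 cells, 18 h compound incubation, CCF4 detection.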

Androgen receptor (Homo sapiens), sequence (P10275 whole entry, looked up): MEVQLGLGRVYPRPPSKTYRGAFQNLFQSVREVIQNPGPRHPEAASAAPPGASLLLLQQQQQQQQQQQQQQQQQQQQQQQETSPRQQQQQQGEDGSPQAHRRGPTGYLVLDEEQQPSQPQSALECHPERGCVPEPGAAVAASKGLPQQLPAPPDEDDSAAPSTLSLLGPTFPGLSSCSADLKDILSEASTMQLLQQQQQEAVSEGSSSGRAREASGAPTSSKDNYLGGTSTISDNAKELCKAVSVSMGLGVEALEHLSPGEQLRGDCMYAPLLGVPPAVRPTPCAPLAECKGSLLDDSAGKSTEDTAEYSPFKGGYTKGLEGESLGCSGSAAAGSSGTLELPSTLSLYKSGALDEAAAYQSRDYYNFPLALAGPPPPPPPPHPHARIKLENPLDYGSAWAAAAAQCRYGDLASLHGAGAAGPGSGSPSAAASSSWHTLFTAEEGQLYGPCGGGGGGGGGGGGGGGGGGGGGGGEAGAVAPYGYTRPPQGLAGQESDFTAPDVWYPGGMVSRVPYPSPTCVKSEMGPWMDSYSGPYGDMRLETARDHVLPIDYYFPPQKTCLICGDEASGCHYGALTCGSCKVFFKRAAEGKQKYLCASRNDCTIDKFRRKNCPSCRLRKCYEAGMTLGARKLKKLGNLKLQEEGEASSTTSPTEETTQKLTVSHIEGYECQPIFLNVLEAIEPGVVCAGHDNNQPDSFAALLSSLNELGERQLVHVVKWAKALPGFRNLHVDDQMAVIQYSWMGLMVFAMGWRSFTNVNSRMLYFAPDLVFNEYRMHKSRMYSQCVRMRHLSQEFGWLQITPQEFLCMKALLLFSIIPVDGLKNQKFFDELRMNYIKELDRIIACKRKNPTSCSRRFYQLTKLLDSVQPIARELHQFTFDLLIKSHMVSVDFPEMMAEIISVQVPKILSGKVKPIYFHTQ
Estrogen receptor (Homo sapiens), sequence (P03372 whole entry, looked up): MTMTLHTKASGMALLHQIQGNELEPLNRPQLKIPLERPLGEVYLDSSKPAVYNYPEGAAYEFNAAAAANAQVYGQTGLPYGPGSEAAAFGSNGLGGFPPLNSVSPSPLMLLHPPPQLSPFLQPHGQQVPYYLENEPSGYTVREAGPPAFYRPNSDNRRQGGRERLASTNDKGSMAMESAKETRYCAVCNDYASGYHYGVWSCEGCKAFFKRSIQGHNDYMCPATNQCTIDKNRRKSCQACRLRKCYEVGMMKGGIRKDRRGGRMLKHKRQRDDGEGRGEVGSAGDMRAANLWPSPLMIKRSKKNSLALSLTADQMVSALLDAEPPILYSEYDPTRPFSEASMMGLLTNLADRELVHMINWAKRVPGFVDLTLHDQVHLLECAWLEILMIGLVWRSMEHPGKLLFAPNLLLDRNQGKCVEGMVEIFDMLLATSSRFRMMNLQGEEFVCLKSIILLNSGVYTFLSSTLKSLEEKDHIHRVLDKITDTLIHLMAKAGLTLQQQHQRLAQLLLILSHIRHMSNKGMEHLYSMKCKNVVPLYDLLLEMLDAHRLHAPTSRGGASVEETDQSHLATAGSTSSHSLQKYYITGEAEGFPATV

C1CCOC1
inactive: Potency [1] | Potency [2] | Potency [3] | Potency [4] | Potency [5] | Potency [6] | Potency [7] | Potency [8] | Potency [9] | Potency [10] | Potency [11] | Potency [12] | outcome [13] | Potency [14] | Potency [15] | outcome [16]

CCCCCNCCCCC
inactive: Potency [1] | Potency [2] | Potency [3] | Potency [4] | Potency [5] | Potency [6] | Potency [7] | Potency [8] | Potency [9] | Potency [10] | Potency [11] | Potency [12] | outcome [13] | Potency [14] | Potency [15] | outcome [16]

CCCC(C)CO (stereo unspecified)
inactive: Potency [2] | Potency [3] | Potency [4] | Potency [5] | Potency [6] | Potency [7] | Potency [8] | Potency [9] | Potency [10] | Potency [11] | Potency [12] | outcome [13] | Potency [14] | Potency [15] | outcome [16] | activation [17] -5.4% | outcome [18]

NC(=S)NNC(N)=S
inactive: Potency [1] | Potency [2] | Potency [3] | Potency [4] | Potency [5] | Potency [6] | Potency [7] | Potency [8] | Potency [9] | Potency [10] | Potency [11] | Potency [12] | outcome [13] | outcome [16]

O=C(O)CN(CC(=O)O)CC(=O)O
inactive: Potency [1] | Potency [2] | Potency [3] | Potency [4] | Potency [5] | Potency [6] | Potency [7] | Potency [8] | Potency [9] | Potency [10] | Potency [11] | Potency [12] | outcome [13] | Potency [14] | Potency [15] | outcome [16]

CC(C=O)Cc1ccc(C(C)(C)C)cc1 (stereo unspecified)
inactive: Potency [1] | Potency [2] | Potency [3] | Potency [4] | Potency [5] | Potency [6] | Potency [7] | Potency [8] | Potency [9] | Potency [10] | Potency [11] | Potency [12] | outcome [13] | Potency [14] | Potency [15] | outcome [16] | activation [17] 8.05% | outcome [18]

Cc1c(C(=O)O)cccc1[N+](=O)[O-]
inactive: Potency [2] | Potency [3] | Potency [4] | Potency [5] | Potency [6] | Potency [7] | Potency [8] | Potency [9] | Potency [10] | Potency [11] | Potency [12] | outcome [13] | Potency [14] | Potency [15] | outcome [16] | activation [17] -4.24%

Cc1ccc(C)o1
inactive: Potency [1] | Potency [2] | Potency [3] | Potency [4] | Potency [5] | Potency [6] | Potency [7] | Potency [8] | Potency [9] | Potency [10] | Potency [11] | Potency [12] | outcome [13] | Potency [14] | Potency [15] | outcome [16]

O=C(O)c1c(Cl)cccc1Cl
inactive: Potency [1] | Potency [2] | Potency [3] | Potency [4] | Potency [5] | Potency [6] | Potency [7] | Potency [8] | Potency [9] | Potency [10] | Potency [11] | Potency [12] | outcome [13] | Potency [14] | Potency [15] | outcome [16]

Cc1ccc2nc(-c3ccc(N)cc3)sc2c1S(=O)(=O)O
inactive: Potency [1] | Potency [2] | Potency [3] | Potency [4] | Potency [5] | Potency [6] | Potency [7] | Potency [8] | Potency [10] | Potency [11] | Potency [12] | outcome [13] | Potency [14] | Potency [15] | outcome [16] | outcome [19]

O=C(O)/C=C/C(=O)O
inactive: Potency [1] | Potency [2] | Potency [3] | Potency [4] | Potency [5] | Potency [6] | Potency [7] | Potency [8] | Potency [9] | Potency [10] | Potency [11] | Potency [12] | outcome [13] | Potency [14] | Potency [15] | outcome [16]

O=C(Cl)c1ccccc1[N+](=O)[O-]
inactive: Potency [1] | Potency [2] | Potency [3] | Potency [4] | Potency [5] | Potency [6] | Potency [7] | Potency [8] | Potency [9] | Potency [10] | Potency [11] | Potency [12] | outcome [13] | Potency [14] | Potency [15] | outcome [16] | outcome [18]

O=[N+]([O-])c1cc(C(F)(F)F)ccc1Cl
inactive: Potency [1] | Potency [2] | Potency [3] | Potency [4] | Potency [6] | Potency [7] | Potency [8] | Potency [9] | Potency [10] | Potency [11] | Potency [12] | outcome [13] | Potency [14] | Potency [15] | outcome [16] | outcome [18]

CCCCC(CC)C(=O)O (stereo unspecified)
inactive: Potency [1] | Potency [2] | Potency [3] | Potency [4] | Potency [5] | Potency [6] | Potency [7] | Potency [8] | Potency [9] | Potency [10] | Potency [11] | Potency [12] | outcome [13] | Potency [14] | Potency [15] | outcome [16]

O=C(O)c1ccccc1C(=O)O
inactive: Potency [1] | Potency [2] | Potency [3] | Potency [5] | Potency [6] | Potency [7] | Potency [8] | Potency [9] | Potency [10] | Potency [11] | Potency [12] | outcome [13] | Potency [14] | Potency [15] | outcome [16] | Potency [20]

C1CCCC1
inactive: Potency [1] | Potency [2] | Potency [3] | Potency [4] | Potency [5] | Potency [6] | Potency [7] | Potency [8] | Potency [9] | Potency [10] | Potency [11] | Potency [12] | outcome [13] | Potency [14] | Potency [15] | outcome [16]

Cc1cccc2sc(N)nc12
inactive: Potency [1] | Potency [2] | Potency [3] | Potency [4] | Potency [5] | Potency [7] | Potency [8] | Potency [10] | Potency [11] | Potency [12] | outcome [13] | Potency [14] | Potency [15] | outcome [16] | outcome [19]

CC=C(Cl)Cl
inactive: Potency [1] | Potency [2] | Potency [3] | Potency [4] | Potency [5] | Potency [6] | Potency [7] | Potency [9] | Potency [10] | Potency [11] | Potency [12] | outcome [13] | Potency [14] | Potency [15] | outcome [16] | outcome [19]

O=Cc1ccc(CO)o1
inactive: Potency [1] | Potency [2] | Potency [3] | Potency [4] | Potency [5] | Potency [6] | Potency [7] | Potency [8] | Potency [9] | Potency [10] | Potency [11] | Potency [12] | outcome [13] | Potency [14] | Potency [15] | outcome [16] | outcome [19]

Reference: PubChem BioAssay (NCATS)
